PubChem BioAssay (NCATS)
“And” between values parts separate entries of the source, which are not always exact repeats. Equal values may be shown once. Unmarked numbers belong to inactive results. Inconclusive results are not listed. Where a call stands in place of a potency, no number is given. The source made the active and inactive calls. Calls follow the shape of the dose curve; as a rule, active = well fitted curve in the direction sought with a large enough effect; inconclusive = small, poorly fitted or top-dose-only effect, or another doubt; inactive = no such curve, though single readings can be large; an effect the other way counts as inactive or inconclusive.

Tests used:
[1] = Primary qHTS for inhibitors of nuclear receptor binding SET domain protein 2 (NSD2) in an RCH-ACV wild type WT cells (2C) (AID 1645877); also: nearly all actives have a fitted effect of over 70% in size; also: potency is read from the fitted curve at half-maximal effect
[2] = molecular target: Glutathione peroxidase 1 (Homo sapiens) (UniProt P07203); test: Primary qHTS Assay for Inhibitors of Recombinant Selenoprotein Glutathione Peroxidase 1 (GPX1) (AID 1845191); also: nearly all actives have a fitted effect of over 65% in size
Sequence of Glutathione peroxidase 1 (Homo sapiens) (P07203 whole entry, looked up): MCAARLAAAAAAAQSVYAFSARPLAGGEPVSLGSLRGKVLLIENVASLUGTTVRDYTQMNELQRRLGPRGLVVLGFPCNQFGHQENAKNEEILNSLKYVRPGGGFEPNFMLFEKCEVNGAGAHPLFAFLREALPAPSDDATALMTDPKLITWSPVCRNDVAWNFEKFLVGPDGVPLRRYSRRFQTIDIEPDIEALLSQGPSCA
Method in brief: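 GR-coupled readout: NADPH consumption tracked by fluorescence, ex 340/em 450 nm, at t=0 and after 15 min at RT. Final mix 10 nM GPX1, 1 mM GSH, 0.5 mM CHP, 0.5 mM NADPH, 100 nM GR, 0.01% BSA, following 30 min enzyme–compound preincubation.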

[3] = molecular target: Phospholipid hydroperoxide glutathione peroxidase GPX4 (Homo sapiens) (UniProt P36969); test: Primary qHTS Assay for Inhibitors of Recombinant Selenoprotein Glutathione Peroxidase 4 (GPX4) (AID 1845192); also: series mostly up to about 50 µM; nearly all actives have a fitted effect of over 65% in size
Sequence of Phospholipid hydroperoxide glutathione peroxidase GPX4 (Homo sapiens) (P36969 whole entry, looked up): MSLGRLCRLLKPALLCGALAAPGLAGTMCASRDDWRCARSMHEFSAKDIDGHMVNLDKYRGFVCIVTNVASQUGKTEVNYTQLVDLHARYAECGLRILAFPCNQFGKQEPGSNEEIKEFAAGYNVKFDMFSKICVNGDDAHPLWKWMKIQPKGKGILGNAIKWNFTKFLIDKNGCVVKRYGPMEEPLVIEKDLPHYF
Method in brief: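 Steps: GPX4 plus compound, 30 min RT; add GR/GSH/NADPH master mix; start with cumene hydroperoxide; read 340/450 nm fluorescence at 0 and 15 min. Finals were 200 nM GPX4, 1 mM GSH, 0.5 mM CHP, 0.5 mM NADPH, 100 nM GR.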

[4] = molecular target: Luciferin 4-monooxygenase (Photinus pyralis) (UniProt P08659); test: Primary firefly luciferase (FLuc) qHTS assay for identification of artifact compounds. (AID 1845220); also: nearly all actives have a fitted effect of over 60% in size; as to activity change, negative = inhibition: series mostly up to about 54 µM
Method in brief: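 Titrated compounds were incubated 15 min at RT, protected from light, with luciferin and ATP at 10 uM; reaction started with 10 nM FLuc, luminescence imaged at 5 min, and concentration-response fitted by Hill equation.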

[5] = Primary fluorescence-based thiol-reactive (MSTI) qHTS assay for identification of artifact compounds. (AID 1845221); also: nearly all actives have a fitted effect of over 65% in size; also: potency is read from the fitted curve at half-maximal effect;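 as to activity change, negative = thiol reactive: series mostly up to about 54 µM; thiol-reactive compounds lower the probe fluorescence signal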
Method in brief: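 First, 4 uM MSTI in 2% DMSO/PBS pH 7.4 was dispensed; next, compounds were added; then plates sat 1 h at room temperature without light. Finally, emission at 598 nm was recorded.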

[6] = tested on: Nanoluciferase (engineered Oplophorus gracilirostris luciferase); test: Primary Nanoluciferase (NLuc) qHTS assay for identification of artifact compounds. (AID 1845222);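 also: NLuc secreted into diluted conditioned medium of S16 cells; series mostly up to about 54 µM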
Method in brief: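 qHTS format, against NLuc in S16 cell-conditioned medium. Nano-Glo substrate 1:100 was added after 15 min at room temperature. Luminescence was taken after a further 5 min.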

[7] = Primary redox qHTS assay for identification of artifact compounds. (AID 1845223)
Method in brief: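 Redox-cycling detection via DTT (250 uM final) oxidation coupled to Amplex Red (25 uM)/HRP (250 mU/mL) in HBSS. 15 min preincubation plus 30 min after DTT, room temperature. Ex/Em 525/598 nm; 4-parameter Hill fit against DMSO and 10 uM DA3003.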

| Structure (SMILES) | Potency [1] | Potency [2] | Potency [3] | Potency [4] | Potency [5] | Potency [6] | Potency [7] | activity, negative = inhibition [2] | activity change, negative = inhibition [3] | activity change, negative = inhibition [4] | activity change, negative = thiol reactive [5] | activity, negative = inhibition [6] | redox activity (% of DA3003) [7] |
| --- | --- | --- | --- | --- | --- | --- | --- | --- | --- | --- | --- | --- | --- |
| COc1cc(OC)c(/C=C/S(=O)(=O)Cc2ccc(OC)c(NCC(=O)O)c2)c(OC)c1 | 51.5 nM (active) and 46.8 nM (active) | inactive | inactive | inactive | 3.36 µM (active) | inactive | inactive |  |  |  |  |  |  |
| CCCC(=O)C1CCN(c2ncnc3c2CN(C(=O)c2ccc(-c4ccccc4)cc2)CC3)CC1 | 20.5 µM (active) | inactive | inactive | inactive | inactive | inactive | inactive |  |  |  |  |  |  |
| CCCCc1ccc(C(=O)Nc2cc(-c3ccc(Cl)cc3)nn2-c2ccc(Cl)cc2)cc1 | inactive | inactive | inactive | inactive | inactive | inactive | inactive |  |  |  |  |  |  |
| CC(O)c1cc(C(=O)N[C@@H](C)Cn2ccc(-c3ccc(C#N)c(Cl)c3)n2)n[nH]1 (stereo partly drawn) | 20.9 µM (active) | inactive | inactive | inactive | inactive | inactive | inactive |  |  |  |  |  |  |
| CC1(C)CC[C@]23CO[C@@]4(CCC5[C@@]6(C)CC[C@H](O[C@@H]7OC[C@H](O[C@@H]8O[C@H](CO)[C@@H](O)[C@H](O)[C@H]8O)[C@H](O)[C@H]7O[C@@H]7O[C@H](CO)[C@@H](O[C@@H]8O[C@H](CO)[C@@H](O)[C@H](O)[C@H]8O)[C@H](O)[C@H]7O)[C@@](C)(CO)C6CC[C@@]5(C)[C@]4(C)C[C@H]2OC2OCC(O)C(O)C2O)C3C1 (stereo partly drawn) | 1.09 µM (active) |  |  |  |  |  |  | -19.2% [at 9.52 µM] | -5.8% [at 9.73 µM] | -1.22% [at 11.6 µM] | 227% [at 11.5 µM] | 0% [at 11.6 µM] | 2.43% [at 11.5 µM] |
| CC1=CCC(C(C)(C)O[C@@H]2O[C@H](CO[C@@H]3O[C@@H](C)[C@H](O)[C@@H](O)[C@H]3O)[C@@H](O)[C@H](O)[C@H]2O)CC1 (stereo partly drawn) | inactive | inactive | inactive | inactive | inactive | inactive | inactive |  |  |  |  |  |  |
| O=C(/C=C\n1cnc(-c2cc(C(F)(F)F)cc(C(F)(F)F)c2)n1)N1CC(F)(F)C1 | 0.833 µM (active) | inactive | inactive | inactive | inactive | inactive | inactive |  |  |  |  |  |  |
| CC(=O)N1CCc2ccc(O)c(OC3OC(COC4OCC(O)(CO)C4O)C(O)C(O)C3O)c2C1Cc1ccc(O)cc1 (stereo not drawn) | inactive | inactive | inactive | inactive | inactive | inactive | inactive |  |  |  |  |  |  |
| C=C(C)C1CCC(C)C12CC(O)C1(C)OC1C2OC(=O)C(N)CCC(=O)O (stereo not drawn) | inactive | inactive | inactive | inactive | inactive | inactive | inactive |  |  |  |  |  |  |
